These results are taken from PubChem BioAssay (EPA / NIEHS).

Usually AC50 stands for the concentration at which the activity in the assay is half-maximal.

Inconclusive results are not listed. Calls of active or inactive are those of the source. The calls were made as follows, unless noted: active = hit-call score of the fitted dose curve at least 0.9, where 1 is the maximum; inactive = score below 0.9.

In experiment [1] the target is Glucocorticoid receptor (Homo sapiens) (UniProt P04150). Kind of experiment: ATG_GR_TRANS: Attagene TRANS-FACTORIAL HepG2 Assay for human Glucocorticoid Receptor (GR) (AID 2282978; active = hit-call score of the fitted dose curve at least 0.9, where 1 is the maximum;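 also: activators score as hits since higher reporter transcript over DMSO is fitted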). The note with it: HepG2 Attagene TRANS GR reporter, mRNA transcription. The method in brief: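 HepG2 cells transiently transfected with GAL4-UAS reporter units and exogenous GR-Gal4 chimera, dosed 24 h. Reporter mRNA by RT-PCR, FAM labeling, HpaI digest and capillary electrophoresis; gain-of-signal fit versus DMSO.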

The target in experiment [2] is Bile acid receptor (Homo sapiens) (UniProt Q96RI1). Kind of experiment: ATG_FXR_TRANS: Attagene TRANS-FACTORIAL HepG2 Assay for Farnesoid X Receptor (FXR) (AID 2282979; active = hit-call score of the fitted dose curve at least 0.9, where 1 is the maximum;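 also: hits raise reporter mRNA above DMSO so AC50 marks FXR activation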). The note with it: HepG2 Attagene TRANS FXR-GAL4 reporter transcription. The method in brief:
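Chimeric FXR-GAL4 activity in transiently transfected human HepG2 liver cells is scored as induction of reporter mRNA after 24 h of dosing. Detection uses RT-PCR with fluorescent labelling and capillary electrophoresis, with DMSO serving as baseline.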

Experiment [3] in a line: ATG_M_06_TRANS: Attagene TRANS-FACTORIAL HepG2 Assay for M06 Transcription Factor (Internal Marker) (AID 2282983; active = hit-call score of the fitted dose curve at least 0.9, where 1 is the maximum). The note with it: HepG2 Attagene TRANS M06 internal marker reporter. The method in brief:
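Measured by capillary electrophoresis of fluorescently labelled RT-PCR products, this endpoint reflects reporter mRNA in HepG2 cells harbouring exogenous NR-GAL4 reporter constructs after 24 h exposure, with DMSO as baseline.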

Experiment [4] concerns the target Transcriptional activator Myb (Homo sapiens) (UniProt P10242). Nature of the experiment: ATG_Myb_CIS: Attagene CIS-FACTORIAL HepG2 Assay for human Myeloblastosis (Myb) Proto-Oncogene Transcription Factor (AID 2282986). Conditions: HepG2 Attagene CIS-FACTORIAL Myb reporter transcription; actives raise or lower the signal. The method in brief: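 Transiently transfected HepG2 cells carrying a multiplexed cis-promoter reporter set report endogenous Myb activity after 24 h compound exposure. Reporter mRNA is read by RT-PCR with capillary electrophoresis of fluorescent products, fitted bidirectionally against DMSO.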

Experiment [5] concerns the target Nuclear respiratory factor 1 (Homo sapiens) (UniProt Q16656). Nature of the experiment: ATG_NRF1_CIS: Attagene CIS-FACTORIAL HepG2 Assay for human Nuclear Respiratory Factor 1 (NRF1) Orphan Gene (AID 2282987). The note with it: HepG2 NRF1 cis-element reporter, Attagene multiplex; actives raise or lower the signal. The method in brief: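 HepG2 cells transiently transfected with multiple cis-regulated reporter units, exposed 24 h. Reporter mRNAs measured by RT-PCR, fluorescent labelling, HpaI digestion and capillary electrophoresis; bidirectional fitting against DMSO.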

Experiment [6] is described as follows: ATG_NFI_CIS: Attagene CIS-FACTORIAL HepG2 Assay for human Nuclear Factor I (NFI) (AID 2282989). The note with it: HepG2 cis-regulatory reporter, NFI response element transcription; actives raise or lower the signal. Put shortly:
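Read-out: reporter mRNA via RT-PCR plus capillary electrophoresis with fluorescence detection. Transiently transfected HepG2 (endogenous TF activity on cis promoters), 24 h compound exposure; gain or loss of signal fitted against DMSO.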

Experiment [7] concerns the target Myc proto-oncogene protein (Homo sapiens) (UniProt P01106). Nature of the experiment: ATG_Myc_CIS: Attagene CIS-FACTORIAL HepG2 Assay for human Myelocytomatosis (Myc) Proto-Oncogene Transcription Factor (AID 2282990). The note with it: HepG2, Attagene cis-reporter transcription factor activity; actives raise or lower the signal. Put shortly: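 Read-out: fluorescent reporter mRNA fragments resolved by capillary electrophoresis after RT-PCR. Human HepG2 liver cells carried transfected cis-element reporter units and were dosed for 24 h. Gain or loss of signal fitted relative to DMSO baseline.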

A short description of experiment [8]: ATG_NF_kB_CIS: Attagene CIS-FACTORIAL HepG2 Assay for human Nuclear Factor Kappa B (NF-kB) (AID 2282991). The note with it: HepG2 Attagene cis-factorial NF-kB reporter mRNA; actives raise or lower the signal. Put shortly:
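HepG2 cells transfected with cis-promoter-driven reporter units, so endogenous transcription factor activity is measured. Reporter mRNA quantified 24 h after dosing by RT-PCR and capillary electrophoresis, with bidirectional fitting against DMSO.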

Experiment [9] is described as follows: ATG_NRF2_ARE_CIS: Attagene CIS-FACTORIAL HepG2 Assay for human Nuclear Factor Erythroid 2 Related Factor 2 (NFR2) response to Antioxidant Response Elements (ARE) (AID 2282992).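 As to AC50: reporter mRNA level measured by RT-PCR and capillary electrophoresis fluorescence.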 The note with it: HepG2 Attagene ARE/NRF2 reporter, transcription factor activity; actives raise or lower the signal. The method in brief:
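Cis-factorial assay: transfected HepG2 reporter library, 24 h dosing, mRNA readout via RT-PCR/CE; DMSO-referenced bidirectional analysis.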

Experiment [10] can be described thus: ATG_Oct_MLP_CIS: Attagene CIS-FACTORIAL HepG2 Assay for human Octamer-Binding Transcription Factor (Oct) (AID 2282993). The note with it: HepG2 Attagene cis-factorial Oct reporter, mRNA; actives raise or lower the signal. Put shortly: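 Read-out: reporter mRNA via RT-PCR plus capillary electrophoresis of 6-FAM-labelled fragments. Transiently transfected HepG2, 24 h exposure, endogenous TF activity on cis elements. Gain or loss of signal fitted relative to DMSO.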

Experiment [11] concerns the target Cellular tumor antigen p53 (Homo sapiens) (UniProt P04637). Kind of experiment: ATG_p53_CIS: Attagene CIS-FACTORIAL HepG2 Assay for human p53 Transcription Factor (AID 2282994). The note with it: HepG2 p53 cis-element reporter, Attagene mRNA; actives raise or lower the signal. Put shortly: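 Using HepG2 hepatoma cells carrying cis-acting multiplexed reporters, mRNA induction is detected after a 24 h exposure. Gain- and loss-of-signal responses are fitted relative to DMSO-treated cells.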

Experiment [12] in a line: BSK_3C_TissueFactor: BioMAP Diversity Plus: 3C Assay for Tissue Factor Biomarker Activity (AID 2282997). The note with it: BioMAP 3C HUVEC, tissue factor biomarker readout; actives raise or lower the signal. The method in brief:
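Values derive from bidirectional curve fitting against DMSO of Tissue Factor ELISA signals, taken 24 h after dosing primary human umbilical vein endothelial cells.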

A short description of experiment [13]: BSK_3C_uPAR: BioMAP Diversity Plus: 3C Assay for Urokinase-type plasminogen activator receptor (uPAR) Biomarker Activity (AID 2282998). Conditions: BioMAP 3C HUVEC, uPAR biomarker ELISA; actives raise or lower the signal. Put shortly: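 HUVEC primary cells; 24 h post-dose; uPAR by ELISA; gain or loss of signal fitted bidirectionally vs DMSO baseline.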
For orientation: ELISA stands for enzyme-linked immunosorbent assay.

A short description of experiment [14]: BSK_3C_VCAM1: BioMAP Diversity Plus: 3C Assay for Vascular cell adhesion molecule 1 (VCAM1) Biomarker Activity (AID 2282999). The note with it: BioMAP 3C HUVEC, VCAM1 ELISA, cytokine-stimulated; actives raise or lower the signal. Put shortly: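 Human umbilical vein endothelial cells (3C system), biomarker read by ELISA 24 h after dosing; bidirectional fit against DMSO baseline. Cytotoxicity tracked by SRB total-protein staining in parallel cultures at biomarker time.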

The target in experiment [15] is Hepatocyte nuclear factor 4-alpha (Homo sapiens) (UniProt P41235). Nature of the experiment: ATG_HNF4a_TRANS: Attagene TRANS-FACTORIAL HepG2 Assay for human Hepatocyte Nuclear Factor 4 alpha (HNF4a) (AID 2282982; active = hit-call score of the fitted dose curve at least 0.9, where 1 is the maximum). The note with it: HepG2 HNF4a transactivation reporter, mRNA readout. The method in brief: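 Gain-of-signal mRNA induction, relative to DMSO vehicle, was read after 24 h compound treatment of HepG2 cells bearing transfected GAL4-UAS reporters. Detection used RT-PCR, 6-FAM primer extension and capillary electrophoresis.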

Experiment [16] is described as follows: ATG_M_32_TRANS: Attagene TRANS-FACTORIAL HepG2 Assay for M32 Transcription Factor (Internal Marker) (AID 2282984; active = hit-call score of the fitted dose curve at least 0.9, where 1 is the maximum;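 also: transcript level of a background control reporter unit measured by RT-PCR and capillary electrophoresis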). Conditions: HepG2 Attagene TRANS M32 internal marker reporter. The method in brief:
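Capillary electrophoresis of 6-FAM-labelled reporter fragments gives the signal; data fitted for gain over DMSO negative control. Source: HepG2 cells bearing transient multiple reporter transcription units, 24 h exposure.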

The target in experiment [17] is Nuclear receptor subfamily 4 group A member 2 (Homo sapiens) (UniProt P43354). Nature of the experiment: ATG_NURR1_TRANS: Attagene TRANS-FACTORIAL HepG2 Assay for human Nuclear Receptor Related Protein 1 (NURR1) (AID 2282985; active = hit-call score of the fitted dose curve at least 0.9, where 1 is the maximum). The note with it: HepG2 Attagene TRANS reporter, mRNA readout. Put shortly:
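HepG2 / transient MRTU transfection / 24 h compound exposure / RT-PCR + CE fluorescence of reporter mRNA / gain-of-signal vs DMSO.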

Experiment [18] addresses Oxysterols receptor LXR-alpha (Homo sapiens) (UniProt Q13133). Kind of experiment: ATG_LXRa_TRANS: Attagene TRANS-FACTORIAL HepG2 Assay for human Liver X Receptor alpha (LXRa) (AID 2282980; active = hit-call score of the fitted dose curve at least 0.9, where 1 is the maximum). The note with it: HepG2 Attagene TRANS reporter, LXRa transactivation. Put shortly:
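Transient HepG2 transfectants, 24 h dosing, RT-PCR/CE mRNA reporter quantitation; gain-of-signal vs DMSO.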

Experiment [19] concerns the target Oxysterols receptor LXR-beta (Homo sapiens) (UniProt P55055). Kind of experiment: ATG_LXRb_TRANS: Attagene TRANS-FACTORIAL HepG2 Assay for human Liver X Receptor beta (LXRb) (AID 2282981; active = hit-call score of the fitted dose curve at least 0.9, where 1 is the maximum). Conditions: HepG2 Attagene TRANS GAL4-LXRb reporter, mRNA. Put shortly: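 Gain-of-signal mRNA reporter endpoint, DMSO as negative control. Transiently transfected HepG2 cells carrying the NR-Gal4 chimera and GAL4-UAS reporter units were treated 24 h; transcripts quantified by RT-PCR and capillary electrophoresis fluorescence.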

Nuclear receptor subfamily 4 group A member 2 (Homo sapiens), sequence (P43354 whole entry, looked up): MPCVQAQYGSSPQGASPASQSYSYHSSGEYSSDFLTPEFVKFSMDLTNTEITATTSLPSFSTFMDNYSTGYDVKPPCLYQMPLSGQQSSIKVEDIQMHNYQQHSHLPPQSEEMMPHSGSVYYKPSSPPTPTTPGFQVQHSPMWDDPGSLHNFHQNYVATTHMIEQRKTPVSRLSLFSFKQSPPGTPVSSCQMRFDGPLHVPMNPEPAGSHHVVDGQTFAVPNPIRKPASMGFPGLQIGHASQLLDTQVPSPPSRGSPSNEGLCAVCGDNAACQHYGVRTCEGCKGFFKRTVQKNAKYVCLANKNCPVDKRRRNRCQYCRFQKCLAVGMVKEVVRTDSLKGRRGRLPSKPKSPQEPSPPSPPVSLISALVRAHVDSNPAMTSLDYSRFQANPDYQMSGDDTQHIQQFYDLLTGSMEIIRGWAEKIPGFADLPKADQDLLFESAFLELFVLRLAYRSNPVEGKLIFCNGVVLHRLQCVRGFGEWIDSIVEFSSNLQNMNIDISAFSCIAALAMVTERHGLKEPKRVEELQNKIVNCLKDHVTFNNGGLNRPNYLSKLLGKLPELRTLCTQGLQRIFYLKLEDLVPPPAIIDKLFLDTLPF
Hepatocyte nuclear factor 4-alpha (Homo sapiens), sequence (P41235 whole entry, looked up, the tested form may be a part): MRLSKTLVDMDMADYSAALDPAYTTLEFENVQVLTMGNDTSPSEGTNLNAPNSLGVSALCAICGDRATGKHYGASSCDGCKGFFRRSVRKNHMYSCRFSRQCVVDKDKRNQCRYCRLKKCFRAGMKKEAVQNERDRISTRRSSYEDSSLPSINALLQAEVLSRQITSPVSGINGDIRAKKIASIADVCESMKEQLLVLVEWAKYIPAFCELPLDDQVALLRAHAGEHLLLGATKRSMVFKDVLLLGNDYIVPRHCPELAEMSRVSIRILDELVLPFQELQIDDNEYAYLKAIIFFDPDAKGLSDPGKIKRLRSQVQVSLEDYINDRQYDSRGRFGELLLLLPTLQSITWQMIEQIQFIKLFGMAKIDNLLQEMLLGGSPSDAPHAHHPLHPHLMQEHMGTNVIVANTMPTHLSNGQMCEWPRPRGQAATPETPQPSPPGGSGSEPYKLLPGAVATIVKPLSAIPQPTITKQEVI
Glucocorticoid receptor (Homo sapiens), sequence (P04150 whole entry, looked up, the tested form may be a part): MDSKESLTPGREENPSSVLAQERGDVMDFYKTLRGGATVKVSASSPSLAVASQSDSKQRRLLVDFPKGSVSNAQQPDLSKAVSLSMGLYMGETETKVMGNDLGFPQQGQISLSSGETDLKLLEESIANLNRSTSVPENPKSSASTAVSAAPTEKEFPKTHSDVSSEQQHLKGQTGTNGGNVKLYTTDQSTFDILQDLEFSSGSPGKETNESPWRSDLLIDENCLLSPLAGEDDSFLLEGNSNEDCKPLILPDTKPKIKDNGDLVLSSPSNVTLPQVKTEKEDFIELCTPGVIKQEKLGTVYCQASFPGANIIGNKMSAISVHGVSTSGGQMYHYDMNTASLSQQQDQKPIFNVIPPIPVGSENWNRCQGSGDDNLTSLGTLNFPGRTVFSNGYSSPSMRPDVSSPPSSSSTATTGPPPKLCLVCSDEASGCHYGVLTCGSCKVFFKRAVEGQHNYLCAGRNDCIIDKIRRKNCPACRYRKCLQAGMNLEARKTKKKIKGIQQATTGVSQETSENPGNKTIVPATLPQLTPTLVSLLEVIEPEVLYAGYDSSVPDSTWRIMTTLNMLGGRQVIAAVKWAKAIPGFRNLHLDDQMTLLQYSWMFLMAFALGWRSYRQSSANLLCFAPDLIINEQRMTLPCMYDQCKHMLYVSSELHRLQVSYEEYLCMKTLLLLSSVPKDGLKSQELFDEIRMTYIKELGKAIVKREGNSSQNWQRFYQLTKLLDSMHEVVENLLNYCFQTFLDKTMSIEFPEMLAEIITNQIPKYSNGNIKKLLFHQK
Nuclear respiratory factor 1 (Homo sapiens), sequence (Q16656 whole entry, looked up): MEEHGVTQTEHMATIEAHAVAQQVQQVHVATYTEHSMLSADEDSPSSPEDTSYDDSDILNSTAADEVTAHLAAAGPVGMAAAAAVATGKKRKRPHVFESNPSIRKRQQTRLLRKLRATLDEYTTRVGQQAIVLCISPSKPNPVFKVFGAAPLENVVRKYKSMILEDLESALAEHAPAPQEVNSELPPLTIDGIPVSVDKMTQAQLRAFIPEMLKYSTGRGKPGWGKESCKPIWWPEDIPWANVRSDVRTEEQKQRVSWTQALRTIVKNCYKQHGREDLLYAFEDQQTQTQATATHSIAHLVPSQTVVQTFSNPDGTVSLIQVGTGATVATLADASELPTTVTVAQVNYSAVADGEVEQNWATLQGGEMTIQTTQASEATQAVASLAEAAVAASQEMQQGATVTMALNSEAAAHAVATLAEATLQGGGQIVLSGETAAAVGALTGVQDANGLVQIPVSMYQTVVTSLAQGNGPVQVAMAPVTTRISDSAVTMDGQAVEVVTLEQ
Cellular tumor antigen p53 (Homo sapiens), sequence (P04637 whole entry, looked up): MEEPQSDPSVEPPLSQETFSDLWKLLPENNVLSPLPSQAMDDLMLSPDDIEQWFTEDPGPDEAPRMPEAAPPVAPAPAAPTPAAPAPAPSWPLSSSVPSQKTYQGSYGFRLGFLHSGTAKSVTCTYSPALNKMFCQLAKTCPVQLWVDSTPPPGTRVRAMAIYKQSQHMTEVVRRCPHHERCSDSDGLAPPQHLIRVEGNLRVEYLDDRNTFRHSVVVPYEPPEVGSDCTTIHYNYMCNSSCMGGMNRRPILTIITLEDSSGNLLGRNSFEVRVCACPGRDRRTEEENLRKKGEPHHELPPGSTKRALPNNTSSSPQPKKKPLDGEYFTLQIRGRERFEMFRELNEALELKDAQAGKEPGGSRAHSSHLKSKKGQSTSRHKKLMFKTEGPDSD
Myc proto-oncogene protein (Homo sapiens), sequence (P01106 whole entry, looked up, the tested form may be a part): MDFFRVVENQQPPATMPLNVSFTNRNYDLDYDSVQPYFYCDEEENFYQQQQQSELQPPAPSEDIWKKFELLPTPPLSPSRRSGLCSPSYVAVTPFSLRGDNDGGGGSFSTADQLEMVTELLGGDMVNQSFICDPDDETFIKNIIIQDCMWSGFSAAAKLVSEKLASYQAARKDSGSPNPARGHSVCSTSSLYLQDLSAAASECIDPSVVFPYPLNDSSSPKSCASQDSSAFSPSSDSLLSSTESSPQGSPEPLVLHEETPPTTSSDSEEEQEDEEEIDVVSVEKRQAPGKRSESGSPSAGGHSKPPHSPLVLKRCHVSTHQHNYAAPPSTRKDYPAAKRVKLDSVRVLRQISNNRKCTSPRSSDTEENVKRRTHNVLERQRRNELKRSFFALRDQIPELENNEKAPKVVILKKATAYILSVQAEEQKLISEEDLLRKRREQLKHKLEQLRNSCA
Oxysterols receptor LXR-alpha (Homo sapiens), sequence (Q13133 whole entry, looked up): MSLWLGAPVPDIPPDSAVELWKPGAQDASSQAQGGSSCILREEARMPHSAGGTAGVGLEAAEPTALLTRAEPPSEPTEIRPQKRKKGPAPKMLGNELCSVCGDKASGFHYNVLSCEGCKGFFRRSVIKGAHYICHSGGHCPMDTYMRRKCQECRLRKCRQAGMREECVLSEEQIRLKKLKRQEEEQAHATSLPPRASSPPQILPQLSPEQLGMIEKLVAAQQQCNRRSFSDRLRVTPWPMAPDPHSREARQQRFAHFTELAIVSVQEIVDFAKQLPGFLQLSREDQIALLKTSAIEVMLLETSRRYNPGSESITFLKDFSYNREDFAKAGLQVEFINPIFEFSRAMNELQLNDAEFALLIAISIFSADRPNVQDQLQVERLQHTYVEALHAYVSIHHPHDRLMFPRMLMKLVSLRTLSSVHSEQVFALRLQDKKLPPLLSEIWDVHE
Transcriptional activator Myb (Homo sapiens), sequence (P10242 whole entry, looked up): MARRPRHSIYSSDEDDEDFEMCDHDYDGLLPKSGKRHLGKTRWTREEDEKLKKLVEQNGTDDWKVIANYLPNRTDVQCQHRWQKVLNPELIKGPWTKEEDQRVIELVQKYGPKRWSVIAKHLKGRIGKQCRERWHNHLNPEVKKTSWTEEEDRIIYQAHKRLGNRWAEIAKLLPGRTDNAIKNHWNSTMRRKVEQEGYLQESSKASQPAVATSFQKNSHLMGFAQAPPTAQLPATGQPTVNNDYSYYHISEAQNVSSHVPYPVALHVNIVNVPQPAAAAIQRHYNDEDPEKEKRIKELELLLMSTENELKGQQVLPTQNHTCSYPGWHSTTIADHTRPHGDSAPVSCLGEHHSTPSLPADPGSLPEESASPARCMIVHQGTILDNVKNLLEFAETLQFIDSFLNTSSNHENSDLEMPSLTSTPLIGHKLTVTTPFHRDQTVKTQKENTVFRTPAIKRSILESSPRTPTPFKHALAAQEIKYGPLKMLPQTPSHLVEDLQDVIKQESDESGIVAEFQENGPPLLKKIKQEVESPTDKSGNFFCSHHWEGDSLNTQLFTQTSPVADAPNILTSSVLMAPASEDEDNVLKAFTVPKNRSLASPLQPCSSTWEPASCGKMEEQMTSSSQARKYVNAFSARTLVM
Oxysterols receptor LXR-beta (Homo sapiens), sequence (P55055 whole entry, looked up, the tested form may be a part): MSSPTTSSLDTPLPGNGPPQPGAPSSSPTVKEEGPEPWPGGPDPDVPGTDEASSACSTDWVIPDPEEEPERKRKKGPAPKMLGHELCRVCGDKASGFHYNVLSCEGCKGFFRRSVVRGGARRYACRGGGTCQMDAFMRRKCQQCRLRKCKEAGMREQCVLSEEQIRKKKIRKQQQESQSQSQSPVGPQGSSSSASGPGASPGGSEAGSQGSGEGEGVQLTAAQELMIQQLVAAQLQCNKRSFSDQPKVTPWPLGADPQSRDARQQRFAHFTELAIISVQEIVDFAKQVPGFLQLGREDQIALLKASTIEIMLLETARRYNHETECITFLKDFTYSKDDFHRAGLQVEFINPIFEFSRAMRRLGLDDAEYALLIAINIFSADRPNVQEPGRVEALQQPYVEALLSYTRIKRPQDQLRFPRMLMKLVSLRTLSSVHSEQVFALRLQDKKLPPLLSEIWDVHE

Consider `OCC(O)CC(F)(F)C(F)(F)C(F)(F)C(F)(F)F` (centres undefined), for which the compound was called inactive in [1], in experiment [2], in [3], in experiment [4], in experiment [5] and in experiment [6]. The outcome in [7], in experiment [8], in experiment [9], in [10], in experiment [11] and in [12] was inactive. Moreover, the outcome in experiment [13] and in [14] was inactive.
For `Brc1nc2ccccc2s1`, the compound was classed as inactive in [1], in experiment [15], in experiment [3], in [16], in experiment [17] and in experiment [4]. Further, the compound was called inactive in experiment [5], in experiment [6], in experiment [7], in experiment [12] and in experiment [13]. The AC50 in [9] was 23.6 µM (active).
Turning to `CN(C(=O)C(F)(F)C(F)(F)C(F)(F)F)[Si](C)(C)C`, the result in experiment [1], in experiment [15], in experiment [3], in experiment [17], in [4] and in experiment [5] was inactive. Besides, the result in experiment [6], in experiment [7], in experiment [8], in [9], in experiment [10] and in experiment [11] was inactive. The outcome in experiment [12] and in experiment [13] was inactive.
As for `O=c1[nH]cccc1O`, the outcome in experiment [1], in experiment [18], in experiment [19], in experiment [3], in [16] and in experiment [17] was inactive. In addition, the result in experiment [4], in experiment [5], in experiment [6], in experiment [7], in experiment [8] and in [9] was inactive. Moreover, the outcome in experiment [10] and in experiment [11] was inactive.
Turning to `Cc1cccc(C)n1`, the outcome in [1], in experiment [18], in experiment [15], in experiment [3], in experiment [16] and in experiment [4] was inactive. The compound was called inactive in experiment [5], in [6], in experiment [7], in experiment [8], in experiment [9] and in [10].
`O=S(=O)(O)c1ccc(Cl)cc1`: the call in [1], in experiment [18], in [19], in [15], in experiment [3] and in [16] was inactive. For the same compound, the outcome in experiment [17], in experiment [4], in [5], in experiment [6], in experiment [7] and in [9] was inactive. Besides, the result in [11] was inactive.
